# Compound activity as filed in PubChem.
# Hits are enriched below; roughly 3.3% of the tested compounds scored in any of these assays.
# 14-3-3 Bad inh: disrupts binding of bovine 14-3-3 zeta to phospho-Bad peptide; 220,000 compounds, 0.71% hits; AID 781; inhibition, % at 21.7 µM; TR-FRET 14-3-3zeta/Dy647-pBad peptide displacement, 1 h; P63103;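 active = inhibition above about 70%, limit read from the data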
# Mcl1 Noxa PPI: Mcl-1/Noxa interaction inhibition | Q07820 | inhibition, % at 21.7 µM | TR-FRET Mcl-1/Noxa peptide binding, 2 h | 220,000 compounds, 1.5% hits | AID 1022;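 active = compounds that cut the protein-peptide binding signal by more than 50% relative to plate controls in a single-dose test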;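 note: His-tagged Mcl-1 with rhodamine Noxa BH3 peptide and terbium anti-His antibody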
# eIF4E-4G inh: inhibitors of eIF4E and eIF4G interaction in translation initiation; P63073+Q04637; TR-FRET eIF4E-eIF4GI(517-606) binding, 2 h; inhibition, % at 21.7 µM; 220,000 compounds, 0.37% hits; AID 782
# Mcl1 Bid PPI: disrupts binding of human Mcl-1 to Bid peptide. TR-FRET Mcl-1/Bid-Dy647 peptide binding, 1536-well. inhibition, % at 21.7 µM. 220,000 compounds, 0.97% hits;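 active = compounds that cut the binding signal by more than half at the single screening dose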;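 note: His-tagged Mcl-1 with europium anti-His antibody binding Bid BH3 peptide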
# NCF1 inh: p47phox (human) inhibition; P14598; p47phox/p22phox peptide binding, fluorescence polarization, 2 h; 220,000 compounds, 0.53% hits; inhibition, % at 24.7 µM; AID 1274
# Target sequence (P14598 whole entry, looked up): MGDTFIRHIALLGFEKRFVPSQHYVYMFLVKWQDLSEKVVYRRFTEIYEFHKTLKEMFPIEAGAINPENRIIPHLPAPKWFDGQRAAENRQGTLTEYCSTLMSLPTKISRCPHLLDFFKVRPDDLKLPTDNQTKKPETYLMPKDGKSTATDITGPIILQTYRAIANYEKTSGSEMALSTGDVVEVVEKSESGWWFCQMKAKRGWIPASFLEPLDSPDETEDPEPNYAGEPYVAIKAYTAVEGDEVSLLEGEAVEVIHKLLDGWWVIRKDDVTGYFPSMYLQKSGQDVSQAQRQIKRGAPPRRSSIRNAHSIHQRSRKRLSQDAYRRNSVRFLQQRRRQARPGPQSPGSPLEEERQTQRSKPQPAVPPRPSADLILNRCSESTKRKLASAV
# Bim-Mcl-1: inhibitors of Bim-Mcl-1 interaction, human. Bead-based flow cytometry, Bim peptide-Mcl-1 binding. Q07820. 190,000 compounds, 0.1% hits. inhibition, % at 10 µM. AID 1009; in the data active = inhibition above about 40%
# Hits are given with their value; . = inactive; / = not tested or not shown; [ ] = dose if it differs, or a comment.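 Rule for the calls, unless noted: active = inhibition above about 30% (limit read from the data); inactive = the rest.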
SMILES,14-3-3 Bad inh,Mcl1 Noxa PPI,eIF4E-4G inh,Mcl1 Bid PPI,NCF1 inh,Bim-Mcl-1
C#Cc1ccc(C(=O)Nc2cc(C(N)=O)ccc2N2CCOCC2)cc1,.,50.7,.,.,.,.
CC(C)(C)c1nc(NCCN2CCOCC2)c2nnn(Cc3ccccc3Cl)c2n1,.,.,.,.,.,41
COc1ccc(CCNC(=O)CCC(=O)Nc2ccc3nc(N4CCN(C)CC4)cc(C)c3c2)cc1OC,.,.,.,.,.,.
CCCC(=O)NCc1ccc2c(c1)cc(C)n2C,.,.,.,.,.,.
C=CCNC(=O)c1c(Cl)cnn1-c1ccc(C)cc1,.,.,.,.,.,.
COc1ccc(Br)cc1C(=O)Nc1ccc(C(=O)O)cc1,.,.,.,.,.,.
CC(C)c1ccc(S(=O)(=O)N2CCN(CCC(=O)Nc3ccc(N(C)C)cc3)CC2)cc1,.,71.8,.,.,.,.
CC(C)CCNC(=S)NC1CCCC1,.,.,.,.,.,.
O=C(O)/C=C/C(=O)Nc1ccc2c(c1)NC(=O)CO2,.,50.8,.,.,.,.
CCOC(=O)c1cnc(SCC(C)C)nc1N,.,.,.,.,.,.
COc1ccc(Cc2n[nH]c(=S)n(N)c2=O)cc1,.,.,.,.,.,.
CCN(c1ccc(NC(=O)COC(=O)c2cc3ccccc3oc2=O)cc1)C(C)C,.,85.7,.,.,.,.
CC(C)CCn1cnc2c(oc3nc4c(cc32)CCCC4)c1=O,.,.,.,.,.,/
CCOc1cccc2cc(-c3nnc(NCc4ccco4)s3)c(=O)oc12,.,64,.,.,.,.
COc1ccccc1NC(=O)CSc1ccc2nnc(-c3ccc(C)cc3)n2n1,.,.,.,.,35.1,.
CCS(=O)(=O)Nc1ccccc1C(N)=O,.,.,.,.,.,.
CC(C)N(C(=O)c1sc2cc([N+](=O)[O-])ccc2c1Cl)C(C)C,.,.,.,97,.,.
NNC(=S)Nc1cccc(-c2n[nH]c(=S)o2)c1,.,.,.,.,.,/
CCOc1cc(C2c3c(n[nH]c3C)C(=O)N2c2ccc(C)cc2)ccc1O (centres undefined),.,.,65,.,.,.
Cc1cc(-c2csc(NC(=O)c3ccccc3C(F)(F)F)n2)c(C)n1Cc1ccccc1,.,.,.,.,.,.
O=C(/C=C/c1ccco1)Nc1cccc(NC(=O)/C=C/c2ccco2)n1,.,71.8,.,.,.,.
COc1ccc(CN(CC2CCC(C(=O)O)CC2)C(=S)Nc2cccc(C)c2)cc1 (centres undefined),.,.,.,.,.,.
CCn1nnnc1SCC(=O)Nc1cccc(NC(C)=O)c1,.,.,37[fluorescence artefact?],.,.,.
O=C(Cc1ccc(S(=O)(=O)N2CCOCC2)s1)Nc1ccc2c(c1)CCC2,.,.,.,.,.,.
CCOc1ccc(CC(=O)Nc2ccc(NC(=O)c3ccco3)cc2)cc1OCC,.,.,.,.,.,.
SMILES,14-3-3 Bad inh,Mcl1 Noxa PPI,eIF4E-4G inh,Mcl1 Bid PPI,NCF1 inh,Bim-Mcl-1
O=C(O)CCN1C(=O)S/C(=C\c2cccnc2)C1=O,.,.,.,91.1,.,/
CCOc1ccc(NC(=O)Cn2sc3nc(C)cc(C)c3c2=O)cc1,.,51,.,.,40,/
Cc1nc2ccccn2c1C(=O)NN=C1C2CC3CC(C2)CC1C3,.,.,.,.,.,.
Cc1ccccc1N1CCN(Cc2c[nH]c3ccccc23)CC1,70.5,.,.,.,.,.
COc1ccc(NC(=O)/C=C/c2ccc(Br)o2)cn1,.,58,.,.,.,.
COc1ccccc1N(CC(=O)NC(C)C)S(=O)(=O)c1cccs1,.,.,.,.,.,.
Cc1ccc(Nc2nc(N)nc(CN3CCc4ccccc4C3)n2)cc1,.,.,.,.,77,.
CCC(CC)N=C1NS(=O)(=O)c2cc([N+](=O)[O-])ccc21,.,.,.,.,.,.
